Records with an inconclusive call do not appear. A number with no mark means an inactive call. Calls of active or inactive are those of the source. Calls follow the shape of the dose curve; as a rule, active = well fitted cell-killing curve with a large enough effect; inconclusive = small, poorly fitted or top-dose-only effect, or effect the other way; inactive = no such curve, though single readings can be large or run the other way.
Potency is read from the fitted curve at half-maximal effect.

The test in a line: Viability qHTS for spleen associated tyrosine kinase inhibitor (SYKi) naive MV4-11 cells (AID 1963823). Also: nearly all actives have a fitted effect of over 40% in size. Conditions: MV4-11 AML viability, CellTiter-Glo luminescence, 72 h; series mostly up to 45 µM; viability (% of control): at the top concentration. In short, it runs like this: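 Cells: MV4-11, SYK inhibitor naive, 500 per well. Treatment: library compounds, 72 hr, 37 C, 5% CO2. Read-out: CellTiter-Glo luminescence after 10 min RT.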
(In general: Quantitative high-throughput screening tests each substance at several concentrations.)
As for `Cc1cc(O[C@@H]2O[C@H](COC(=O)CC(=O)O)[C@@H](O)[C@H](O)[C@H]2O)c(C(C)C)cc1O`, the “viability (% of control)” value is 79% [at 17.3 µM].
As to `O=C(/C=C/c1ccc(O)c(O)c1)O[C@H]1[C@H](OC2CCCCC2O)O[C@H](CO)[C@@H](O)[C@@H]1O` (some centres not stated), the “viability (% of control)” value is 50.5% [at 17.3 µM].
Regarding `CC(=O)c1c(C)cc(O)cc1O[C@@H]1O[C@H](CO)[C@@H](O)[C@H](O)[C@H]1O`, the “viability (% of control)” value is 63.7%.
Take `C/C=C/C1=CC2=C(CO1)C(=O)C(C)(O)C(OC(=O)c1c(C)cc(OC)cc1O)C2` (configuration not stated): the Potency was 6.4 µM (active).
On to `CC(=O)O[C@@H]1C(=O)C(C)=C(CCC(C)CC(=O)O)[C@@]2(C)CCCC(C)(C)C12` (some centres not stated), for which the “viability (% of control)” value was 69.3%.
As to `C=C1C(=O)O[C@@H]2[C@H]1CCC(C)=C(CCC(=O)O)[C@@]2(C)O`, the Potency was 9.2 µM (active).
As for `C=C1/C(=C/C=C2\CCC[C@]3(C)[C@@H]([C@@H](C)OCCC(O)(CC)CC)CC[C@@H]23)C[C@@H](O)C[C@@H]1O`, the “viability (% of control)” value is 7.66%.
As for `COc1ccc(-c2c(C)c(C(=O)NN3CCCCC3)nn2-c2ccc(Cl)cc2Cl)cc1`, the Potency was 16.4 µM (active).
`COc1cc2c(cc1O)[C@H](c1ccc(O[C@@H]3O[C@H](CO)[C@@H](O)[C@H](O)[C@H]3O)c(OC)c1)[C@@H](CO)[C@](O)(CO)C2`: the “viability (% of control)” value is 95.7% [at 17.3 µM].
`C=C1CC[C@@H]2[C@](C)(CO[C@@H]3O[C@H](CO)[C@@H](O)[C@H](O)[C@H]3O)[C@H](O)CC[C@@]2(C)[C@@H]1C/C=C1/C(=O)OC[C@H]1O`: the “viability (% of control)” value was 59% [at 17.3 µM].
In the case of `CCC1OC(=O)C(C)CC(C)C(=O)/C(C)=C/C(C)C(=O)/C=C/C1(C)O` (configuration not stated), the “viability (% of control)” value is 68.1%.
With `COCCN(C)Cc1ccc2nc3sc(C(=O)N(C)C4CCCCC4)cn3c2c1`, the “viability (% of control)” value was 71.8%.
